# Results as given in PubChem BioAssay AID743269 (The Scripps Research Institute Molecular Screening Center, 2014).
# Hit rate of the full screen: of about 370,000 compounds, about 2,400 (0.65%) were called active.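 How the source made its calls: active means inhibition above the screen-wide mean plus 3 SD (cut at about 13% in these data); inactive means the rest.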 Shown is part of a subset that was picked to be rich in actives.
# Test system: HIV-1 integrase (with human LEDGF/p75)
# Assay: blockers of LEDGF/p75-dependent integrase strand transfer – biochemical, TR-FRET, high throughput, primary screen (AID 743269);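 further: signal is the Cy5 over europium emission ratio at 671 and 618 nm; 0% = plate median of compound wells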
# Conditions: TR-FRET IN-LEDGF/p75 DNA integration, Eu/Cy5; at 3.7 µM; active compounds read high
row,SMILES,inhibition
1,Cc1c(C(=O)O)cccc1-n1c(C)cc(/C=C2\C(=O)NC(=O)N(c3ccc4c(c3)OCO4)C2=O)c1C,15.4% (active)
2,COc1cc(Cn2c(N)c(C(=O)NCc3ccco3)c3nc4ccccc4nc32)cc(OC)c1OC,1.57% (inactive)
3,Cc1cc(C=C2C(=O)NC(=O)NC2=O)c(C)n1-c1ccncc1,3.8% (inactive)
4,O=P(OC1=CCCCC1)(c1ccccc1)c1ccccc1,6.63% (inactive)
5,Cc1ccccc1CCC[C@@H](CC1CCCCC1)CN(C)C(=O)Oc1ccccc1,-1.47% (inactive)
6,Cc1cc(/C=C2/C(=O)NC(=O)N(Cc3ccco3)C2=O)c(C)n1-c1ccc(C(=O)O)cc1,86% (active)
7,Clc1ccc([C@@H]2CC3CCC2N3)cn1 (stereo not given in full),4.15% (inactive)
8,COP(=O)(Sc1ccccc1)C(Cc1ccccc1)NC(=O)OCc1ccccc1 (stereo not given),4.08% (inactive)
9,Cc1cc(N2CCNC[C@@H]2C)ccc1N1CC[C@H](O)C1,7.07% (inactive)
10,CCOC(=O)c1cccc(C2=C(CNC(=O)c3ccncc3)[C@H]3CC[C@@H](C2)N3Cc2ccccc2)c1,-5.73% (inactive)
11,COc1cc(OC)cc(C(=O)NCCN2CCC3(CC2)C(=O)NCN3c2ccccc2)c1,4.72% (inactive)
12,CCOC(=O)c1c(N)n(Cc2ccccc2)c2nc3ccccc3nc12,32.8% (active)
13,CS(=O)(=O)N1CCC2CCNC2C1 (stereo not given),-2.54% (inactive)
14,Cc1ccnc(-n2c(C)cc(/C=C3\C(=O)NC(=S)N(C)C3=O)c2C)c1,1.59% (inactive)
15,COc1ccc(N2C(=O)/C(=C/c3ccco3)C(=O)NC2=S)cc1,59.1% (active)
16,CC(C)Nc1nc(Cl)nc(NC(C)C)n1,-1.42% (inactive)
17,O=C1NC(=O)N(Cc2ccco2)C(=O)/C1=C\c1ccc(-c2ccc(F)cc2)o1,73.2% (active)
18,C[N+]12CN3CN(CN(C3)C1)C2,-0.49% (inactive)
19,O=S(=O)(c1ccccc1)N1CCC2CCNC2C1 (stereo not given),5.81% (inactive)
20,COC(=O)C(O)(c1ccc(NC(=O)c2ccco2)c(OC)c1)C(F)(F)F (stereo not given),-2.33% (inactive)
21,CCN1C(=O)C(=Cc2c(C)n(CC(=O)NCC3CCCO3)c3ccccc23)C(=O)N(CC)C1=S (stereo not given),-2.24% (inactive)
22,CO[C@H]([C@H](C)/C=C/N(C)C=O)[C@@H](C)C(=O)CC[C@H](C)[C@H](O)[C@H](C)[C@H]1OC(=O)/C=C/C(C)=C/[C@H](O)[C@H](OC)C[C@@H]2C=CC[C@@H](C[C@H](OC)[C@@]3(CO3)[C@@H](OC)C[C@@H](OC)[C@@H]1C)O2,0.17% (inactive)
23,O=C(N/N=C/c1c(O)n(C2CC2)c(=S)[nH]c1=O)c1ccccc1,-7.23% (inactive)
24,CCN(CC)C(=O)[C@@H]1C=C2c3cccc4[nH]c(Br)c(c34)C[C@H]2N(C)C1,1.36% (inactive)
25,CCOc1cccc(=NC2CCCCC2)c2c(C)[nH]c(C)c12,36.3% (active)
26,Brc1ccc2c(c1)CNCc1cnnn1-2,6.88% (inactive)
27,COc1ccc2c(c1)[C@@]13CCCCC1[C@@H](C2)NCC3 (stereo not given in full),-1.92% (inactive)
28,CCC(C)(O)C(=O)OC1C(=O)OC2CC3C(C)=CC(=O)C(O)C3(C)C3C4(O)OCC23C1C(C)C4O (stereo not given),-3.3% (inactive)
29,CCC(C)NC1(c2ccccc2)CCCCC1 (stereo not given),2.52% (inactive)
30,Cc1cccc(-n2c(O)c(C=NC34CN5CN(CN(C5)C3)C4)c(=O)[nH]c2=O)c1,-3.72% (inactive)
